Screening results (PubChem BioAssay)
AmpC inh detg – qHTS Inhibitors of AmpC Beta-Lactamase (assay with detergent) | P00811 | AmpC hydrolysis of nitrocefin, absorbance 480 nm, 0.01% Triton | Potency, µM (series often up to 114 µM), inactives show at the highest dose activity change, negative = inhibition, hits mostly inhibitors | 370,000 compounds, 0.041% hits | AID 485294, 2010;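 note: 0% = no-compound wells and -100% = no-enzyme wells; nearly all actives have a fitted effect of over 25% in size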
Target sequence (P00811 whole entry, looked up): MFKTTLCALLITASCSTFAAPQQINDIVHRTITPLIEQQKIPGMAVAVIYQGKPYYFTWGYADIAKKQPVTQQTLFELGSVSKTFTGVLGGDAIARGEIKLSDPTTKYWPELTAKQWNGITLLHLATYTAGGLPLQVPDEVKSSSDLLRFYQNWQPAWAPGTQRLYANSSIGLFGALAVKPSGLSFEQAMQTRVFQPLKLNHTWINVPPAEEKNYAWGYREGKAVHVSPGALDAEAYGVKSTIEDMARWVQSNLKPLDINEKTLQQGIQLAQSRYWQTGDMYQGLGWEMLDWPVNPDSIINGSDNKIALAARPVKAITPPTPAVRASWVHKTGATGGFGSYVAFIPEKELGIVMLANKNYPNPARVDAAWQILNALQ
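AmpC (5.3 nM in the dispensed reagent) in 20 mM phosphate pH 7.0 with 0.01% (detergent screen) or 0.0001% Triton X-100 was preincubated with compounds for 15 min at room temperature. Nitrocefin was then added from an 800 uM solution, and hydrolysis was followed at 480 nm.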
Pf growth 48h – Primary qHTS for delayed death inhibitors of the malarial parasite plastid, 48 hour incubation | 310,000 compounds, 5.9% hits | P. falciparum luciferase growth in erythrocytes, 48 h | AID 504832, 2011 | Potency, µM (top dose mostly 28.7 µM), without a hit: at the top dose activity change, negative = inhibition, most hits filed as inhibitors
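Read-out is firefly luciferase luminescence from an integrated reporter in P. falciparum, so falling signal marks reduced parasite growth. Infected erythrocytes were at 2% hematocrit and 0.1% parasitemia (final) in Albumax-supplemented RPMI 1640.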
AMA1 RON2 block – qHTS for Inhibitors of AMA1-RON; Towards Development of Antimalarial Drug Lead: Primary Screen. AlphaScreen AMA1-biotinylated RON2 peptide binding. 360,000 compounds, 0.2% hits. Potency, µM (titrated, usually from 58.2 µM), inactives show at the highest dose activity change, negative = inhibition, actives largely listed as inhibitors;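 note: 0% = vehicle wells and -100% = peptide control; nearly all actives have a fitted effect of over 45% in size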
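AMA1 (3D7) with his tag at 25 nM final met compounds first, then biotinylated RON2 peptide at 25 nM; detection used donor plus acceptor beads, 10 µg/mL apiece, read by AlphaScreen after 30 min at room temperature.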
AmpC inh no detg – qHTS Inhibitors of AmpC Beta-Lactamase (assay without detergent). P00811. AmpC nitrocefin hydrolysis, absorbance 480 nm, 0.0001% Triton. Potency, µM (titrated, usually from 57.1 µM), for the others: at the highest dose activity change, negative = inhibition, most hits filed as inhibitors. 330,000 compounds, 0.52% hits. AID 485341, 2010;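 note: plate controls were no compound for no effect and no enzyme for full effect; nearly all actives have a fitted effect of over 20% in size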
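20 mM phosphate pH 7.0 + 0.01% (detergent screen) or 0.0001% Triton X-100; 5.3 nM AmpC reagent; cpd preinc 15 min RT; nitrocefin (800 uM stock) to start; A480 q20 s × 4 min; Activity was normalised to no-enzyme and no-compound control wells.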
HCV inhibitor – qHTS Assay for Inhibitors of Hepatitis C Virus (HCV); Huh7.5.1 HCVcc-Cre infection, luciferase reporter, 44 h; Potency, µM (top dose mostly 41.8 µM), without a hit: at the top dose activity change, negative = inhibition, most hits filed as inhibitors; 340,000 compounds, 3.4% hits; AID 651820, 2012
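Seed cells (1,000/well) for 4 h; treat with compound and infect with HCVcc-Cre, moi about 0.5. Incubate 44 h, then detect luciferase activity.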
Pf growth 96h – Primary qHTS for delayed death inhibitors of the malarial parasite plastid, 96 hour incubation; 320,000 compounds, 6.9% hits; P. falciparum luciferase reporter growth, 96 h; AID 504834, 2011; Potency, µM (titrated, usually from 28.7 µM), for the others: top-dose activity change, negative = inhibition, actives largely listed as inhibitors
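96 h incubation, 37 C, 5% CO2, of luciferase-reporter P. falciparum-infected RBCs (2% hematocrit, 0.05% parasitemia final) with test compounds; endpoint luminescence.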
Numbers without * were called inactive; ? = inconclusive; . = not tested or not shown; [ ] = remark or other dose. This is a sample that favours compounds with a hit; in the whole collection about 11% have one here. Calls come from the whole dose curve; as a rule, active = well fitted curve in the direction sought with a large enough effect; inconclusive = small, poorly fitted or top-dose-only effect, or another doubt; inactive = no such curve, though single readings can be large; an effect the other way counts as inactive or inconclusive. Unless noted, % is set by controls: 0 for no effect and ±100 for the full control effect; potency is the fitted concentration of half-maximal effect.

SMILES	AmpC inh detg	Pf growth 48h	AMA1 RON2 block	AmpC inh no detg	HCV inhibitor	Pf growth 96h
Cc1cc([N+](=O)[O-])nn1CC(=O)NCc1cccs1	1%	31%	2%	-1%	11%	8.3µM*
CC(C)=CCN1CCN(Cc2cnc(N3CCOCC3)s2)CC1CCO (centres undefined)	3%	160%	8%	-14%	-14%	12µM*
COc1cc2sc(-c3ccccc3OC)c(-c3ccc(O)cc3)c2cc1OC	.	.	-16%	21%	11µM*	.
Oc1cccc(C(Nc2nccs2)c2ccc3cccnc3c2O)c1 (centres undefined)	8%	3.3µM*	-27%	-42%	?	?
CCOC(=O)Cc1c(C)[nH]c(=S)[nH]c1=O	2%	1.3µM*	-7%	-5%	18%	-29%
O=C(c1cc(-c2cccc(O)c2)on1)N1CCN(C(c2ccccc2)c2ccccc2)CC1	?	1.9µM*	-8%	-29%	?	?
CC1CN(C(=O)Nc2ccc(C(=O)NCc3ccccc3F)cc2)c2ccccc2S1 (centres undefined)	2%	.	.	.	.	.
O=[N+]([O-])c1cccc(-c2csc(Nc3ccccc3)n2)c1	5%	19%	?	-41%	1.6µM*	?
O=S(=O)(c1ccc(Cl)cc1)N1CCN(c2nc(-c3cccs3)nc3ccccc23)CC1	-9%	3.7µM*	7%[11.6 µM]	-34%	-16%	1.5µM*
